Here are results for 20 compounds from PubChem BioAssay.

The nature of assay [1]: antimalarial activity against Dd2 strain (AID 2302;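 active means growth inhibition above 50% at the single 2 µM test dose, taken to imply half-maximal potency below 2 µM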;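 further: 0% = DMSO untreated growth and 100% = chloroquine plus artemisinin killed control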). The note with it: P. falciparum Dd2 in RBCs, LDH growth readout, 72 h; at 2 µM; hits give high values.
The nature of assay [2]: human hepatoma cell viability loss – ATP luminescence, cytotoxicity control for P. falciparum antimalarial project, primary screen (AID 2303;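 active means inhibition above 50%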;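 further: 0% = DMSO wells and 100% = digitonin-killed cells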). The settings on record: HepG2 viability, 24-48 h, at 10 µM, hits give high values.
In assay [3] the target is L-lactate dehydrogenase (Plasmodium falciparum (isolate CDC / Honduras)) (UniProt Q27743). Put plainly: PfLDH activity inhibition – cell lysate, 3D7 strain, counter-screen for P. falciparum growth inhibition project (AID 2304).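 Further: 0% = vehicle and 100% = reference inhibitor.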 The note with it: P. falciparum 3D7 crude extract, LDH APAD/NBT absorbance; at 2 µM; hits give high values.
Chain of L-lactate dehydrogenase (Plasmodium falciparum (isolate CDC / Honduras)) (Q27743 whole entry, looked up): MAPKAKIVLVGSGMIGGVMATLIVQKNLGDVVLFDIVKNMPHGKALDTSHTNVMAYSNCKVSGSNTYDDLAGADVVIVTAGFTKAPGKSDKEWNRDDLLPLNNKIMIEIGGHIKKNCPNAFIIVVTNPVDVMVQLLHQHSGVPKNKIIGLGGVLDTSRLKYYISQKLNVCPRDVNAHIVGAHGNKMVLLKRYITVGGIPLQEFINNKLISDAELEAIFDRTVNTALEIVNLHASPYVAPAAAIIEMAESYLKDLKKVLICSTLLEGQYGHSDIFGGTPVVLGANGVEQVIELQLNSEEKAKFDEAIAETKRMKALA
A short description of assay [4]: inhibition of 3D7 malaria parasite growth – strain 3D7 (AID 2306).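 Further: 0% = DMSO wells and 100% = chloroquine plus artemisinin control wells.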 The settings on record: P. falciparum 3D7 erythrocytic growth, LDH absorbance, 72 h; at 2 µM; hits give high values.
The target of assay [5] is Calcium-dependent protein kinase 1 (Plasmodium falciparum (isolate 3D7)) (UniProt P62344). Description: PfCDPK1 kinase inhibitors, biochemical, TCAMS library (AID 1159585; cut-off not given, nearly all actives have IC50 up to about 0.98 µM;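 further: inhibitors leave more ATP so luminescence rises with inhibition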). The settings on record: recombinant PfCDPK1, Kinase-Glo ATP depletion luminescence. Background: Kinase-Glo reads ATP consumption through a luciferase reaction.
Chain of Calcium-dependent protein kinase 1 (Plasmodium falciparum (isolate 3D7)) (P62344 whole entry, looked up): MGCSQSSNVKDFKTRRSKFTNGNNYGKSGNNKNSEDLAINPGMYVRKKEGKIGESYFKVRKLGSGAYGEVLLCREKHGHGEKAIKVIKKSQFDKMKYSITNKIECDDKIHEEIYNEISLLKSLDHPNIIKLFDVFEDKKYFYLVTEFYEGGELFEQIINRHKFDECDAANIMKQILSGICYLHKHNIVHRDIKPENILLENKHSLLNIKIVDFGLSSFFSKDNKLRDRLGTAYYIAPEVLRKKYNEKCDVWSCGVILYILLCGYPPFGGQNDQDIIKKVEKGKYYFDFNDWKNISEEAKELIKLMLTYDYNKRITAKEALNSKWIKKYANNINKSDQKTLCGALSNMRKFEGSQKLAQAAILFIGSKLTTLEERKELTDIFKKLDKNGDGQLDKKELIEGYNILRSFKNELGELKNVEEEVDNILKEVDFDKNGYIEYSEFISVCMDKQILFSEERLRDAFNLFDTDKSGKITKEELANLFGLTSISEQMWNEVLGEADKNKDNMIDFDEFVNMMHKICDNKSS
The target of assay [6] is Plasmodium falciparum protein kinase 6 (PK6, PF3D7_1337100) (UniProt Q8IDW1). Put plainly: PfPK6 kinase inhibitors, biochemical, TCAMS library (AID 1159586). The note with it: recombinant PfPK6, Kinase-Glo ATP depletion luminescence.
Chain of Plasmodium falciparum protein kinase 6 (PK6, PF3D7_1337100) (Q8IDW1 1-305): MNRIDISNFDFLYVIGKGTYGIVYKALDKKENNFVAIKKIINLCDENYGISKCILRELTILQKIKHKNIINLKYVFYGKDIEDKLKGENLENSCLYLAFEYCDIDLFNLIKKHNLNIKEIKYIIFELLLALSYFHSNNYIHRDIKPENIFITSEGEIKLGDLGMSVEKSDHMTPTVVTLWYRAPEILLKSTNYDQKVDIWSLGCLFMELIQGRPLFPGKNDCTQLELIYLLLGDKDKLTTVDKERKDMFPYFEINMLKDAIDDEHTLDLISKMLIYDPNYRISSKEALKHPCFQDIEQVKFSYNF
Assay [7] concerns the target Protein kinase 7 (PK7), Plasmodium falciparum 3D7 (PF3D7_0213400) (UniProt Q7YTF7). Put plainly: inhibition of Plasmodium PK7 catalytic activity – biochemical, TCAMS antimalarial set, Kinase-Glo luminescence (AID 1159587). The settings on record: recombinant PfPK7, Kinase-Glo ATP depletion luminescence.
The target of assay [8] is Calcium-dependent protein kinase 4 (Plasmodium falciparum (isolate 3D7)) (UniProt Q8IBS5). Description: PfCDPK4 kinase inhibitors, biochemical, TCAMS library (AID 1159588; cut-off not given, nearly all actives have IC50 up to about 0.91 µM). The note with it: recombinant PfCDPK4, Kinase-Glo ATP depletion luminescence.
Chain of Calcium-dependent protein kinase 4 (Plasmodium falciparum (isolate 3D7)) (Q8IBS5 whole entry, looked up): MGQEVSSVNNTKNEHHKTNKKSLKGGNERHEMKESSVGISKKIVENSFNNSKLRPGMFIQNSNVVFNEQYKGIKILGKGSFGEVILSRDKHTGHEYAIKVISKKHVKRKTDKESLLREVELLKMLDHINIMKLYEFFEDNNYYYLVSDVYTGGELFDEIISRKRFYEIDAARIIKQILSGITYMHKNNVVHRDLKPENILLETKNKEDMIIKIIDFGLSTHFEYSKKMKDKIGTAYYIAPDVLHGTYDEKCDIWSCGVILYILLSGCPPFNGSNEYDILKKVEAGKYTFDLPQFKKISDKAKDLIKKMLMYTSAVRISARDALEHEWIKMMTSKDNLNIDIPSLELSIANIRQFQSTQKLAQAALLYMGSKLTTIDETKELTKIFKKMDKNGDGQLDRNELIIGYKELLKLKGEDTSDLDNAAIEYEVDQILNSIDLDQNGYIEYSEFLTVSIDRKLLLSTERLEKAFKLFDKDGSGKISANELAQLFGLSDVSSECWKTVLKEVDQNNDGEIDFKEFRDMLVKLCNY

Unmarked numbers belong to inactive results. For some of these results: Results with a measured potency or affinity are listed apart. Activity calls are given as the source filed them. Unless noted, how the calls were made is not given here.

Chain of Protein kinase 7 (PK7), Plasmodium falciparum 3D7 (PF3D7_0213400) (Q7YTF7 1-343): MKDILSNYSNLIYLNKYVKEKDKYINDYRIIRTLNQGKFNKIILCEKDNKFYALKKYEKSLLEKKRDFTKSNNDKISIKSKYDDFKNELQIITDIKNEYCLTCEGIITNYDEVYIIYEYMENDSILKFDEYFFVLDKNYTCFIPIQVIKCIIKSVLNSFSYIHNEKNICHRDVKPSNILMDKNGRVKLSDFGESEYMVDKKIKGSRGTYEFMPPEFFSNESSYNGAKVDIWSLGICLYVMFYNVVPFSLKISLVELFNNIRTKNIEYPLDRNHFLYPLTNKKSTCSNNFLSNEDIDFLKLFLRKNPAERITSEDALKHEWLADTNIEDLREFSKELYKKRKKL

What is called inhibition is the change of the read-out against control, counted positive when it falls. As for `COc1ccc(CN2CCN(Cc3cc(Cl)ccc3O)CC2CCO)c(C)c1C` (stereo not given), the growth inhibition in assay [1] is 76% (active); in assay [4] it was 94% (active). Moreover, the inhibition in assay [2] is 1%; in assay [3], 3%. The result in assay [5], in assay [6], in assay [7] and in assay [8] was inactive.
`Cc1c(Cl)cccc1S(=O)(=O)N1CCCCC(c2ccc(C(F)(F)F)cc2)=N1`: the growth inhibition is 91% (active) in assay [1] and 86% (active) in assay [4]. Besides, the inhibition in assay [2] was 15%; in assay [3], 5%. In addition, the outcome in assay [5], in assay [6], in assay [7] and in assay [8] was inactive.
Turning to `COc1cc(C(C)C)nc2ccc(NC(=O)c3ccc(C(=O)Nc4ccc5nc(C(C)C)cc(OC)c5c4)cc3)cc12`, the growth inhibition in assay [1] is 72% (active); in assay [4], 95% (active). Also, the inhibition in assay [2] was 39%; in assay [3] it was 0%. Moreover, the result in assay [5], in assay [6], in assay [7] and in assay [8] was inactive.
With `Cc1ccc(Nc2cc(C)nn2-c2nc(C)cc(=O)[nH]2)cc1`, the growth inhibition in assay [1] is 95% (active); in assay [4], 97% (active). The inhibition is 54% (active) in assay [2] and -3% in assay [3]. For the same compound, the result in assay [5], in assay [6], in assay [7] and in assay [8] was inactive.
As for `COc1ccc2nccc([C@@H](O)CN3CCC(NCc4cc5ccccc5o4)CC3)c2c1`, the growth inhibition was 72% (active) in assay [1] and 96% (active) in assay [4]. The inhibition in assay [2] is 17%; in assay [3] it was 4%. Also, the result in assay [5], in assay [6], in assay [7] and in assay [8] was inactive.
Regarding `CCc1cc(Br)c2c(c1)C(NCCCNc1cc(=O)c3ccccc3[nH]1)CCN2` (stereo not given), the growth inhibition in assay [1] is 20%; in assay [4] it was 94% (active). Further, the inhibition is 13% in assay [2] and -1% in assay [3]. The outcome in assay [5], in assay [6], in assay [7] and in assay [8] was inactive.
With `O=C(Nc1ccccc1)Nc1cccc(-c2ccc(-c3nc4ccc(C(F)(F)F)cc4[nH]3)cc2)c1`, the values for the growth inhibition in assay [1] and in assay [4] were 37% and 101% (active), respectively. The inhibition in assay [2] is 48%; in assay [3], -3%. For the same compound, the result in assay [5], in assay [6], in assay [7] and in assay [8] was inactive.
In the case of `O=C(Nc1cccc(-c2csc(-c3ccccc3)n2)c1)c1cccs1`, the growth inhibition in assay [1] was 71% (active); in assay [4] it was 89% (active). Besides, the values for the inhibition in assay [2] and in assay [3] were 0% and 2%, respectively. The outcome in assay [5], in assay [6], in assay [7] and in assay [8] was inactive.
In the case of `O=C(Nc1ccc(-c2nc3cc4ccccc4cc3[nH]2)cc1)c1cccc(Br)c1`, the growth inhibition is 89% (active) in assay [1] and 101% (active) in assay [4]. Further, the inhibition in assay [2] was 50% (active); in assay [3] it was -5%. In addition, the result in assay [5], in assay [6], in assay [7] and in assay [8] was inactive.
Turning to `Cc1cc(N[C@@H](CC(C)C)C(=O)NCc2cccc(F)c2)nc(Nc2ccccc2)n1`, the growth inhibition in assay [1] is 76% (active); in assay [4], 100% (active). The inhibition in assay [2] was -5%; in assay [3], 2%. Besides, the outcome in assay [5], in assay [6], in assay [7] and in assay [8] was inactive.
In the case of `CC(=O)N(C)c1cccc(C(=O)Nc2cccc(-c3ccc(-c4nc5ccc(C(F)(F)F)cc5[nH]4)cc3)c2)c1`, the growth inhibition in assay [1] was 31%; in assay [4], 90% (active). For the same compound, the inhibition in assay [2] was 63% (active); in assay [3] it was -2%. Further, the outcome in assay [5], in assay [6], in assay [7] and in assay [8] was inactive.
As to `CCOc1ccccc1C(=O)Nc1cccc(-c2nc3ncccn3c2C)c1`, the values for the growth inhibition in assay [1] and in assay [4] were 88% (active) and 92% (active), respectively. The inhibition is 0% in assay [2] and -6% in assay [3]. Also, the result in assay [5], in assay [6], in assay [7] and in assay [8] was inactive.
Take `CCCCN(CCCC)C(=Nc1cccc(Cl)c1Cl)Nc1ccc(C#N)cc1O`: the growth inhibition in assay [1] was 69% (active); in assay [4], 89% (active). The inhibition was 4% in assay [2] and -6% in assay [3]. Moreover, the outcome in assay [5], in assay [6], in assay [7] and in assay [8] was inactive.
`CCOc1ccc(C=CC(=O)Nc2ccc3nc(N4CCOCC4)cc(C)c3c2)cc1OC`: the values for the growth inhibition in assay [1] and in assay [4] were 23% and 92% (active), respectively. Besides, the inhibition in assay [2] is 14%; in assay [3], 5%. In addition, the outcome in assay [5], in assay [6], in assay [7] and in assay [8] was inactive.
`O=C(CSc1nc2ccc([N+](=O)[O-])cc2s1)Nc1ccccc1-c1ccccc1`: the growth inhibition was 49% in assay [1] and 80% (active) in assay [4]. In addition, the inhibition is -1% in assay [2] and 0% in assay [3]. Besides, the outcome in assay [5], in assay [6], in assay [7] and in assay [8] was inactive.
In the case of `N#Cc1cccc(Nc2nccc(NCC(O)c3ccccc3C(F)(F)F)n2)c1` (stereo not given), the growth inhibition is 39% in assay [1] and 98% (active) in assay [4]. Moreover, the inhibition in assay [2] was 36%; in assay [3] it was 3%. Besides, the outcome in assay [5], in assay [6], in assay [7] and in assay [8] was inactive.
With `CN1CCC[C@H]1COc1ccc(CN2CC[C@H](NC(=O)c3ccc(Cl)c(Cl)c3)C2)cc1Br`, the results for the growth inhibition in assay [1] and in assay [4] were 20% and 101% (active), respectively. Further, the figures for the inhibition in assay [2] and in assay [3] were 81% (active) and -1%, respectively. In addition, the result in assay [5], in assay [6], in assay [7] and in assay [8] was inactive.
Turning to `CCCN(CCC)S(=O)(=O)c1ccc(C(=O)Nc2nc3ccc(-c4cc(=O)[nH]c(Nc5ccccc5Cl)n4)cc3[nH]2)cc1`, the growth inhibition in assay [1] was 98% (active); in assay [4], 100% (active). For the same compound, the inhibition was 1% in assay [2] and -4% in assay [3]. The outcome in assay [5], in assay [6], in assay [7] and in assay [8] was inactive.
`O=C(Nc1ccc(-c2nc3ccccc3[nH]2)cc1)C1CCN(Cc2ccccc2)CC1`: the growth inhibition was 82% (active) in assay [1] and 100% (active) in assay [4]. Moreover, the inhibition in assay [2] was 12%; in assay [3], 4%. Also, the outcome in assay [5], in assay [6], in assay [7] and in assay [8] was inactive.
For `CCC(c1ccccc1)c1nn2c(-c3cccs3)nnc2s1` (stereo not given), the growth inhibition is 95% (active) in assay [1] and 97% (active) in assay [4]. The inhibition in assay [2] is 10%; in assay [3] it was -4%. Further, the outcome in assay [5], in assay [6], in assay [7] and in assay [8] was inactive.
